In publication PMC9838217, “Structure of SALL4 zinc finger domain reveals link between AT-rich DNA binding and Okihiro syndrome”:
Changes are numbered by the printed parent chain.

Tests used:
[1] = biological target: T1, SALL4 ZFC4 R900W (HT-SELEX) (Mus musculus, UniProt Q8BX22 870-940, R900W); assay: HT-SELEX; high values mean tight binding; conditions: protein: recombinant; vector His6-GST; dsDNA, one strand shown
T1 sequence: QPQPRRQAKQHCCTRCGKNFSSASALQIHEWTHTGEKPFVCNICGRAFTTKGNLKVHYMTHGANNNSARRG
How it was run: (§1)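 A 100 µl reaction of 10 mM Tris–HCl pH 7.5, 50 mM NaCl, poly(dI-dC) and DTT held purified recombinant mouse SALL4 zinc finger cluster 4 (residues 870–940, 1 µg) and library DNA (1.5 µg first cycle, 200 ng later) for 10 min at room temperature. Complexes captured on Ni2+ beads were washed, PCR-amplified and reselected for up to 6 cycles, in triplicate, then MiSeq-sequenced and scanned for 6-mers. Binding signal is the read fraction of each canonical k-mer expressed as fold change over the initial random library.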

[2] = biological target: T2, SALL4 ZFC4 G921D (HT-SELEX) (Mus musculus, UniProt Q8BX22 870-940, G921D); assay: HT-SELEX; high values mean tight binding; conditions: protein: recombinant; vector His6-GST; dsDNA, one strand shown
T2 sequence: T1 sequence with W31R, G52D
How it was run: as §1

| Sequence | binding signal [1] | binding signal [2] |
| --- | --- | --- |
| GTGCAC | 0.313 ± 0.0179 fold-change vs cycle 0 | 0.456 ± 0.0786 fold-change vs cycle 0 |
| AGCGGG | 0.168 ± 0.0263 fold-change vs cycle 0 | 0.277 ± 0.0671 fold-change vs cycle 0 |
| GGCAGA | 0.306 ± 0.0166 fold-change vs cycle 0 | 0.438 ± 0.0703 fold-change vs cycle 0 |
| GCAAGC | 0.302 ± 0.00778 fold-change vs cycle 0 | 0.429 ± 0.0449 fold-change vs cycle 0 |
| GGCGGA | 0.12 ± 0.0101 fold-change vs cycle 0 | 0.238 ± 0.0604 fold-change vs cycle 0 |
| CGGCGC | 0.0207 ± 0.00259 fold-change vs cycle 0 | 0.0907 ± 0.0497 fold-change vs cycle 0 |
